# Screens: PubChem, National Center for Advancing Translational Sciences (NCATS)
# Only some compounds are listed: those with a hit (about 2.9% of all), similar ones and a draw of the others.
# IP6K1 inhibitor – inhibitors of human IP6K1. activity change, % (series mostly up to about 58 µM). Q92551. IP6K1 kinase, ADP-Glo luminescence, 2 h; hits give low values. AID 1645851. 140,000 compounds, 0.81% hits; in the data active means activity change below about -25%
# Target sequence (Q92551 whole entry, looked up): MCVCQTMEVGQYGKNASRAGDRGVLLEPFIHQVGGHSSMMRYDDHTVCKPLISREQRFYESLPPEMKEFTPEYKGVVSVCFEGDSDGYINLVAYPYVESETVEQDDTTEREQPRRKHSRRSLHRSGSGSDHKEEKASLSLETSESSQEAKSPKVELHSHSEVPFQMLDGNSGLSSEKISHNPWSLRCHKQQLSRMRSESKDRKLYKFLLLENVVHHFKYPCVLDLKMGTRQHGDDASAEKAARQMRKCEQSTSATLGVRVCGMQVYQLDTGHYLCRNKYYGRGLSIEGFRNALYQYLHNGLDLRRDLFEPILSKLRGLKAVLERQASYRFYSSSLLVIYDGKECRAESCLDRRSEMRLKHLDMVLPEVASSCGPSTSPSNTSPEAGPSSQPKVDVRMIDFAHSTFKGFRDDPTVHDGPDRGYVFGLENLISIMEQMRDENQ
#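 ADP-Glo luminescence measures ADP made by human IP6K1 during a 2 h RT reaction with ATP/IP6 (mix at 1.3 mM/130 uM); top library doses 57.5 and 19.1 uM final.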
# SNCA expr inh – inhibitors of alpha-synuclein (SNCA) gene expression; HEK-293 SNCA-luciferase knock-in, luminescence, 24 h; Potency, µM (top dose mostly 57.2 µM), actives largely listed as inhibitors; 140,000 compounds, 0.17% hits; further: nearly all actives have a fitted effect of over 45% in size
# HEK293 viab – reduces viability of HEK-293 SNCA reporter cells. HEK-293-SNCA-luc viability, GF-AFC fluorescence, 24 h. Potency, µM (doses to about 57.1 µM), actives largely listed as cytotoxic. 150,000 compounds, 0.12% hits. AID 1671193; further: nearly all actives have a fitted effect of over 30% in size
#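 Cytotoxicity counterscreen: after 24 h compound treatment of genome-edited SNCA-luciferase HEK-293 cells, live-cell protease substrate GF-AFC read by fluorescence after 30 min; activity scaled between DMSO (0%) and medium-only (-100%), curves Hill-fitted.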
# KDM5B inh – KDM5B demethylase inhibition | Q9UGL1 | KDM5B demethylase, FDH-coupled NADH fluorescence (FDH is formaldehyde dehydrogenase) | Potency, µM (top dose mostly 57.7 µM), actives largely listed as inhibitors | 220,000 compounds, 2.6% hits; further: nearly all actives have a fitted effect of over 70% in size
#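 qHTS format, multiple compound concentrations. Buffer 50 mM HEPES pH 7.5/0.01% Tween-20; 200 nM KDM5BΔAP final; 10 min compound preincubation; substrate-mix levels 12.5 µM peptide, 25 µM α-KG, 0.25 mM NAD⁺; 30 min RT; ΔRFU.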
# Numbers stand for hits; – = inactive; ? = inconclusive; · = not tested or not shown. Unless noted, the call rests on the fitted dose curve; in most records, active means well fitted curve in the direction sought with a large enough effect; inconclusive means small, poorly fitted or top-dose-only effect, or another doubt; inactive means no such curve, though single readings can be large; an effect the other way counts as inactive or inconclusive.
SMILES,IP6K1 inhibitor,SNCA expr inh,HEK293 viab,KDM5B inh
N#Cc1ccc(Nc2nc(-c3ccc(O)cc3O)cs2)cc1C(F)(F)F,–,·,11.9µM,·
CCOC(=O)N1CCN(CC(=O)Nc2oc3ccccc3c(=O)c2-c2ccc(C)cc2)CC1,·,·,·,–
O=C(NC1CCN(c2nc3ncccc3o2)CC1)c1ccccc1Cl,–,–,–,?
O=C(N1CCCC1)N1CCN(C2CCNCC2)C(=O)C1,–,–,–,50µM
Cc1nnsc1C(=O)N[C@H]1CCN2C(=O)N(c3ccc(F)c(Cl)c3)C(=O)[C@@H]2C1,–,–,–,–
O=C(c1cccs1)N(Cc1ccccn1)C1CC1,·,·,·,–
CCN(CC)S(=O)(=O)c1ccc(C)c(NC(=S)Nc2ccccc2C(C)(C)C)c1,·,·,·,–
CCn1ccc(C(=O)N2C[C@@H](COC)[C@H](c3nc(C)no3)C2)n1,–,?,?,–
Cc1noc([C@@H]2CN(C(=O)c3ccc4cc[nH]c4c3)C[C@H]2CO)n1,–,–,–,25µM
FC(F)(F)c1cccc(Nc2ncc(-c3cccnc3)c3c2OCC3)c1,–,–,–,28µM
COc1cccc(CNC(=O)c2c(C)noc2-c2cccs2)c1,–,–,?,?
COC(=O)CNC(=O)c1nc(-c2c(C)cccc2C)c2ccccn12,–,–,–,28µM
COc1cccc(NC(=O)C2(C)CN(C)Cc3ccc(NCc4ccccc4)nc32)c1 (stereo not drawn),–,–,–,?
Cc1noc(-c2cccn3c(CNC(=O)c4cccnc4)nnc23)n1,–,–,–,28µM
COc1ccc(CN2CC3ON=C(C(=O)O)C3C2)cc1 (stereo not drawn),–,–,–,–
Cc1cccc(-c2ncc(CN(C)Cc3cccc4ncccc34)cn2)c1,–,–,–,–
COc1ccc(Cc2nc3nccc(-c4ccncc4)n3n2)cc1,–,–,–,–
O=C(NCCc1ccc(Cl)cc1)c1nc(-c2ccc(Cl)cc2Cl)c2ccccn12,–,–,–,79µM
O=C(Cc1csc(-c2ccccc2)n1)N[C@H](c1ccccn1)C1CC(O)C1 (stereo partly drawn),–,–,–,25µM
COc1ccc(-c2cc(C(=O)N3CCCC3)ccn2)cc1F,–,–,–,28µM
COCCN1CCOc2nc(-c3cc4ccccc4o3)ncc2C1=O,–,8.91µM,–,?
CCc1ccc2occ(CC(=O)N(Cc3cccs3)C3CCS(=O)(=O)C3)c2c1 (stereo not drawn),·,·,·,–
CCN(Cc1ccc(Br)s1)C(=O)Cn1nnc(-c2cccc(Cl)c2)n1,·,·,·,–
Cc1cc(-c2nc(C3CCOC3)no2)c2ccccc2n1 (stereo not drawn),–,–,–,28µM
COc1ccc(-c2noc(CCC(=O)Nc3ccc(C)cn3)n2)cc1OC,·,·,·,–
SMILES,IP6K1 inhibitor,SNCA expr inh,HEK293 viab,KDM5B inh
CN1C[C@@H]2CC[C@H](CC1=O)N2C(=O)c1cnn2cc(CCO)cnc12,–,–,–,31.6µM
COc1ccc(C(=O)c2sc(Nc3cccc(C)c3C)nc2N)cc1OC,·,·,·,–
COc1ccccc1-c1cn(C)c(=O)n2cc(CN3CCNC(=O)C3)nc12,–,–,–,?
CC1=C[C@@H](CN(C)Cc2cccnc2)[C@H](C(C)C)C[C@H]1Cc1nnc(-c2ccc([N+](=O)[O-])cc2)o1,–,–,?,13µM
COc1cccc(-c2nc(-c3c(C)noc3C)cc3c2cc(C)n3CCN(C)C)c1,–,–,–,40µM
COc1ccc(/C=C/c2ccc3c(c2)C(=O)N2C[C@@H](NS(C)(=O)=O)C[C@H]2C(=O)N3)cc1,–,–,–,?
COc1ccc(C2Cn3cnc(-c4nc(-c5ccc6c(c5)OCO6)no4)c3CO2)cc1 (stereo not drawn),–,–,–,14µM
CN(C)c1nc(-c2ccccc2C(F)(F)F)nc2ccccc12,·,–,–,·
COc1ncccc1-c1cnc2[nH]cc(CC(=O)Nc3ccn(C)n3)c2c1,–,–,–,32µM
CC(C)NS(=O)(=O)c1cc(C(=O)O)cc(-n2cccn2)c1,–,–,–,?
CN(Cc1ccc(F)cc1)C(=O)NC1CCCC(C(F)(F)F)C1 (stereo not drawn),·,·,·,–
O=C(CCNS(=O)(=O)c1ccccc1)N1CCCCCC1,·,·,·,–
O=C(CCC1CCCN(S(=O)(=O)c2ccccc2)C1)N1CCc2ccccc2C1 (stereo not drawn),–,–,–,22µM
O=C(CSc1nnnn1-c1ccccc1)c1ccc(Cl)s1,·,·,·,–
CN(C)C(=O)c1ccc(-c2nnc3ccc(NC(=O)C4CCC4)cn23)cc1,–,–,–,22µM
O=C(NCc1ccccn1)c1ccc(C2CCCCC2)cc1,·,·,·,–
CCOC(=O)c1cnc2cc(Cl)c(OC)cc2c1Nc1ccc(Br)cc1C,–,–,–,?
COc1ccc2c(c1)C(C[C@H]1CN(C(=O)C3CC3)CC[C@H]1CC(=O)O)=NCC2,–,–,–,40µM
COCCN1CCOc2nc(-c3cc(F)cc(OC)c3)ncc2C1=O,–,?,–,31.6µM
CC(=O)Nc1cccc(-c2cc(C3=CCOCC3)c3cncn3c2)c1,–,–,–,39.8µM
O=C(NCc1ccnc2[nH]ccc12)c1ccccc1,–,–,–,–
CC(C)CNC(=O)C(C)Sc1nc(-c2ccco2)nc2ccccc12 (stereo not drawn),·,·,·,–
Cc1nnc(-c2cc(-c3ccc(N4CCOCC4)cc3)ccn2)n1Cc1ccccc1,–,–,–,20µM
Cn1nc(C2CCNC2)c2c(C(=O)NCc3cccs3)cc(C3CC3)nc21 (stereo not drawn),–,–,–,?
Cc1ccc(CNC(=O)CC2C=CCC2)cn1 (stereo not drawn),·,·,·,–
SMILES,IP6K1 inhibitor,SNCA expr inh,HEK293 viab,KDM5B inh
CCNC(=O)CSc1nc(C)nc2sc3c(c12)CCC3,·,·,·,–
Cc1ccc2[nH]c(=O)c(CCC(=O)NC3CCN(Cc4ccccc4)CC3)cc2c1,–,–,–,25µM
O=C(CN1CCN(CC(=O)N2CCC(Cc3ccccc3)CC2)CC1)Nc1ccccc1Cl,·,·,·,–
COc1ccccc1-c1nc(-c2c(C)noc2C)cc2[nH]c(C)cc12,–,–,–,–
COc1cccc(CNC(=O)c2cc3c(N4CCCC4)nc(C)cn3n2)c1,–,–,–,–
COc1ccc(N2CC(c3noc(-c4ccc5c(c4)OCO5)n3)CC2=O)cc1 (stereo not drawn),–,–,–,32µM
Cc1cccc(C)c1-c1nc(C(=O)NCCc2ccc(Cl)cc2)n2ccccc12,–,?,–,14µM
Cc1nn(C)c(C)c1-c1ccnc(NCC2CC(=O)N(C3CCCC3)C2)n1 (stereo not drawn),–,–,–,25µM
CCC(C)NC(=O)CN1CN(c2ccccc2)C2(CCN(C(=O)c3cccc(OC)c3)CC2)C1=O (stereo not drawn),–,–,–,–
CCCCNC(=O)c1nnn2cc(-c3ccc(Cl)cc3)[nH]c(=O)c12,–,–,–,8.9µM
c1ccc(-c2cc3c(ccn3Cc3ccncc3)c(N3CCOCC3)n2)cc1,–,?,–,7.9µM
Oc1ccc(Nc2nc(-c3ccc(F)cc3F)cs2)cc1,·,·,·,–
